# Screening results as filed in PubChem.
# Shown are actives, neighbours in structure and some others; about 1.3% of the full set was active somewhere.
# Keap1-Nrf2 PPI = disrupts human Keap1 binding to Nrf2 peptide; Q14145; Keap1 Kelch-Nrf2 peptide fluorescence polarization, 1536-well; inhibition, % at 9.4 µM; 0.15% of 340,000 active; in the data active = inhibition above about 12%;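 also: human Keap1 Kelch domain with fluorescein labeled Nrf2 9mer peptide probe; 0% = neutral control wells and 100% = peptide positive control; higher means more block of Keap1 binding to Nrf2 peptide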
# LANA-H2A inh = blocks KSHV LANA binding to histone H2A/H2B; inhibition, % (no concentration beside the values); cell-free LANA-H2A/H2B peptide, fluorescence polarization; 0.6% of 320,000 active; AID 2629; in the data active = inhibition mostly above about 10%, no sharp cut-off; inactive = mostly below about 6.7%
# Cardiac RTF inh = cardiac RTF calcium desensitization. P19429+P45379. IANBD-labeled cardiac RTF, Ca2+ fluorescence. inhibition, % at 7.15 µM. 0.12% of 340,000 active. AID 493244;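 active = inhibition above the mean inhibition of all tested compounds plus 3 SD, cut at about 17% in these data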;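 also: assay run at fixed EC70 calcium of 1.6 mM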
# eLon inh = inhibitors of E. coli Lon protease. 0.42% of 360,000 active. inhibition, % at 7.94 µM. purified E. coli Lon protease, fluorescence polarization. P0A9M0; in the data active = inhibition above about 13%, passing the limit was not always enough;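 also: 0% = enzyme with probe and DMSO and 100% = no enzyme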
# Target sequence (P0A9M0 whole entry, looked up): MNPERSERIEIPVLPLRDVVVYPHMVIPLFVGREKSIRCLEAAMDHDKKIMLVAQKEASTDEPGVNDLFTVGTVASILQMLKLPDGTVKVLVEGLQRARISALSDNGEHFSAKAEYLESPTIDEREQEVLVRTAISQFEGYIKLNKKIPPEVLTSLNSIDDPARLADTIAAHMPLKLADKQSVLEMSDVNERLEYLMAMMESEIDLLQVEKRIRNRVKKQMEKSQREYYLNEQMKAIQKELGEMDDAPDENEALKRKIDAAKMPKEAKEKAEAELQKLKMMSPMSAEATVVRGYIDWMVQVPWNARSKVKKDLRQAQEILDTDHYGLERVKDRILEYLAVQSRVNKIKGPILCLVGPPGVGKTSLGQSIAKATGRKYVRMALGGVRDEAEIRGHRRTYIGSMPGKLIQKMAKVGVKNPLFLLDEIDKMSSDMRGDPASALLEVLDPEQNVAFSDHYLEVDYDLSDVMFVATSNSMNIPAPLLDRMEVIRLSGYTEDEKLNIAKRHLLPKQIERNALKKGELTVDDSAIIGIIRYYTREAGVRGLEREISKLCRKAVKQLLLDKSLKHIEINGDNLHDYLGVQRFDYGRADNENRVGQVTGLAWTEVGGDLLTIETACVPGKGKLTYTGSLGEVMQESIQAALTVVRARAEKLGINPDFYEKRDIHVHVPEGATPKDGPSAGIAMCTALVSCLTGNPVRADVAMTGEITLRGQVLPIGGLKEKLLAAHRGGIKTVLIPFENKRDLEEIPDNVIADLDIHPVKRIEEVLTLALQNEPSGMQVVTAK
# cardiac RTF act = increases calcium sensitivity of human cardiac regulated thin filaments | IANBD-labeled TnC RTF fluorescence at EC20 calcium; 0% EC20 calcium, 100% full calcium | 0.24% of 340,000 active | P19429+P45379 | activation, % at 7.2 µM;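 active = activation above the mean over all tested compounds plus 3 SD, cut at about 30% in these data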;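 also: rise in fluorescence read as greater calcium sensitivity of cardiac thin filaments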
# C-LANA FP = blocks KSHV LANA C-terminal domain binding to DNA | MBP-C-LANA/FAM-LBS DNA binding, fluorescence polarization | inhibition, % at 9 µM | 0.078% of 340,000 active;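 active = highest replicate inhibition at or above 60% at 9 µM, even if other replicates fall short; inactive = all replicates below 60% inhibition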;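 also: 0% = neutral control wells and 100% = 4 µM acridine orange control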
# * marks the source's active call; other numbers are inactive results; i = inactive; / = no result shown; + = active, no number; ! = repeats disagree.
SMILES,Keap1-Nrf2 PPI,LANA-H2A inh,Cardiac RTF inh,eLon inh,cardiac RTF act,C-LANA FP
CC12CC(O)C3C(CCC4=CC(=O)CCC43C)C1CCC2=O (stereo not drawn),0,/,-3,-9,-1,4
Cn1cc(C=C(C#N)C#N)c2ccccc21,53*,+,-44,-37,28,56
C=CCn1c(O)c(/C=C/C=Nc2ccccc2)c(=O)[nH]c1=O,3,12,-4,-270,2,2
COc1ccc2nc(-c3ccc(CN4CCC(n5c(=O)[nH]c6ccccc65)CC4)cc3)c(-c3ccccc3)nc2c1,/,/,/,2,/,/
COC(=O)C1=C(c2ccc(F)cc2OCc2ccccc2)C[C@@H]2CC[C@H]1N2C(=O)NC1CC1,-3,-2,2,3,0,8
Cc1ccc(-n2c(O)c(/C=C/C=Nc3ccccc3)c(=O)[nH]c2=O)cc1,-18,-5,-39,-269,39*,-8
CCS(=O)(=O)NCc1nnc2n1-c1ccc(Br)cc1C(c1ccccc1Cl)=NC2,1,2,-3,-5,-14,-1
Nc1cc(Cl)cc(C(=O)O)c1Cl,4,38*,-9,-1,-5,0
CCC1(C)OC(c2ccccc2)=C/C(=C/C=C2C(=O)NC(=O)NC2=O)O1 (stereo not drawn),-16,/,-163,-479,123*,-3
COc1cc2c(C(=O)N3CCN(C)CC3)c(C)n(C)c2cc1Br,1,3,-6,20*,-3,8
CCC1(c2ccc(C)cc2)C(=O)NC(=S)NC1=O,/,/,/,1,/,/
O=[N+]([O-])/C=C/c1c(Cl)cccc1Cl,-6,/,-1,-5,0,1
CCOCC1(CCc2ccccc2)C(=O)NC(=S)NC1=O,10,/,-1,-6,-6,/
Cc1cc(C)cc(N2C(=O)/C(=C\c3ccc(N4CCN(C)CC4)o3)C(=O)NC2=S)c1,/,-6,/,-109,/,/
O=c1[nH]c(=S)n(-c2ccc(Cl)cc2)c(O)c1C=Nc1ccc(N2CCOCC2)cc1,0,2,-18,-38,4,2
O=c1[nH]c(=O)n(C2CCCCC2)c(O)c1/C=C/C=Nc1ccccc1,-109,-10,-83,-448,55*,-3
CN(C)[C@@H]1C(=O)C(C(N)=O)=C(O)[C@@]2(O)C(=O)C3=C(O)c4c(O)cccc4[C@@](C)(O)[C@H]3[C@H](O)[C@@H]12,-2,-12,20*!,37,-18,124*
Cc1ccccc1NS(=O)(=O)c1ccc(OCC(=O)N2CCN(C)CC2)cc1,-1,-6,-12,-4,4,0
Cc1cc(C)c(Cn2c(C(=O)O)c(C=O)c3ccccc32)c(C)c1,-69,-3,-62,-141,64*,-8
CN(CC=CCN(C)P(=S)(N1CC1)N1CC1)P(=S)(N1CC1)N1CC1,-2,/,-4,-7,5,-3
CCn1c(O)c(C=Nc2ccc(N3CCOCC3)cc2)c(=O)n(CC)c1=S,-6,3,-12,-32,130*,5
COc1ccccc1Cn1c(SCC(=O)C(C)(C)C)nc2cc(C(=O)N3CCC4(CC3)OCCO4)ccc2c1=O,/,12*,/,/,/,/
C=CC1CN2CCC1CC2[C@@H](OC(=O)c1ccc(OC)cc1)c1ccnc2ccccc12 (stereo partly drawn),2,32*,5,15,-10,-1
COc1ccc(-n2c(O)c(/C=C/C=Nc3ccccc3)c(=O)[nH]c2=O)cc1,-249,-32,-223,i,202*,-70
COc1cc(CNCCc2ccc3c(c2)OCO3)ccc1O,-7,-1,-4,-6,0,-1
C(#CCN1CCCC1)CN1CCCC1,-2,/,-3,-5,2,0
CCOc1cc(C=C2C(=O)NC(=S)NC2=O)ccc1O,12*,/,-2,-10,-1,3
O=c1[nH]c(=O)n(C2CCCCC2)c(O)c1C=Nc1ccc(N2CCOCC2)cc1,-2,8,-7,-2,7,198*
COC(=O)C1=C(c2ccc(OC(F)(F)F)cc2)C[C@@H]2CC[C@H]1N2C(=O)NC1CCCCC1,4,-2,-5,4,4,-1
CCCc1nc2ccccc2c(=O)n1-c1ccc(OC)cc1,0,0,-5,3,10,0
